Measured values published in PubChem BioAssay (NCI).
The panel holds about 83,000 compounds, 20% with a hit somewhere; the sample as a whole holds those more often.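 Testing used 96-well plates and a 48-hour single-concentration exposure. Example: -40 means 40% of the starting cells died.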 Active and inactive are the calls of the source. The calls were made as follows: active = growth percent below 10; inactive = the rest.

Experiments:
Assay in all cases: NCI-60 one-dose screen, 48 h (100 = growth as untreated, 0 = no growth, -100 = all killed)
NCI-H23 lung = conditions: 10 µM unless noted
NCI-H226 lung = conditions: 10 µM unless noted
NCI-H322M lung = conditions: 10 µM unless noted
HOP-62 NSCLC = conditions: 10 µM unless noted
NCI-H460 lung = conditions: 10 µM unless noted
786-0 renal = conditions: 10 µM unless noted
MDA-MB-231 breast = conditions: 10 µM unless noted
SF-268 CNS = conditions: 10 µM unless noted
SF-539 CNS = conditions: 10 µM unless noted
M14 melanoma = conditions: 10 µM unless noted
HCT-15 colon = conditions: 10 µM
U251 CNS = conditions: 10 µM unless noted
UO-31 renal = conditions: 10 µM unless noted
OVCAR-3 ovarian = conditions: 10 µM unless noted
MDA-MB-435 melanoma = conditions: 10 µM unless noted
SW-620 colon = conditions: 10 µM unless noted
MCF7 breast = conditions: 10 µM unless noted
HCT-116 colon = conditions: 10 µM unless noted
KM12 colon = conditions: 10 µM unless noted
SK-OV-3 ovarian = conditions: 10 µM unless noted

Measured: growth

CCC(/C=C(C)/C=C/C(=O)c1c(O)c(-c2ccc(O)cc2)c[nH]c1=O)CO (centres undefined)
inactive: NCI-H23 lung 98.4% | NCI-H226 lung 106% | NCI-H322M lung 96% | HOP-62 NSCLC 98% | NCI-H460 lung 93.4% | 786-0 renal 87.6% | MDA-MB-231 breast 111% | SF-268 CNS 45.1% | SF-539 CNS 77.4% | M14 melanoma 104% | HCT-15 colon 91.6% | U251 CNS 67.6% | UO-31 renal 67.9% | OVCAR-3 ovarian 41.8% | MDA-MB-435 melanoma 80.9% | SW-620 colon 100% | MCF7 breast 88.7% | HCT-116 colon 80.1% | KM12 colon 47%

CC(=O)N(C)C1=Nc2ccc(Cl)cc2C(c2ccccc2)=[N+]([O-])C1
inactive: NCI-H23 lung 101% | NCI-H226 lung 105% | NCI-H322M lung 82.6% | HOP-62 NSCLC 96.3% | NCI-H460 lung 111% | 786-0 renal 110% | MDA-MB-231 breast 109% | SF-268 CNS 105% | SF-539 CNS 104% | M14 melanoma 114% | HCT-15 colon 108% | U251 CNS 111% | UO-31 renal 80.7% | SK-OV-3 ovarian 102% | OVCAR-3 ovarian 117% | MDA-MB-435 melanoma 111% | SW-620 colon 107% | MCF7 breast 104% | HCT-116 colon 99.3% | KM12 colon 107%

CC(CC(C#N)(c1ccccc1)c1ccccc1)N1CCOCC1 (centres undefined)
inactive: NCI-H23 lung 106% | NCI-H226 lung 112% | NCI-H322M lung 107% | HOP-62 NSCLC 97.6% | NCI-H460 lung 112% | 786-0 renal 112% | MDA-MB-231 breast 94.4% | SF-268 CNS 101% | SF-539 CNS 101% | M14 melanoma 114% | HCT-15 colon 102% | U251 CNS 99.2% | UO-31 renal 74.6% | SK-OV-3 ovarian 109% | OVCAR-3 ovarian 105% | MDA-MB-435 melanoma 118% | SW-620 colon 106% | MCF7 breast 122% | HCT-116 colon 106% | KM12 colon 104%

COC(=O)C(=[N+]=[N-])C(=O)OC
inactive: NCI-H23 lung 98.1% | NCI-H226 lung 99.2% | NCI-H322M lung 103% | HOP-62 NSCLC 103% | NCI-H460 lung 106% | 786-0 renal 98.3% | MDA-MB-231 breast 113% | SF-268 CNS 106% | SF-539 CNS 103% | M14 melanoma 103% | HCT-15 colon 105% | U251 CNS 104% | UO-31 renal 88.3% | SK-OV-3 ovarian 101% | OVCAR-3 ovarian 118% | MDA-MB-435 melanoma 100% | SW-620 colon 100% | MCF7 breast 88.3% | HCT-116 colon 94.2% | KM12 colon 110%

ClCCN(CCCl)c1ccc(/C=C\c2ccnc3ccccc23)cc1
inactive: NCI-H23 lung 61.6% | NCI-H226 lung 69.1% | NCI-H322M lung 92.3% | HOP-62 NSCLC 120% | NCI-H460 lung 56.3% | 786-0 renal 84.2% | MDA-MB-231 breast 92.2% | SF-268 CNS 94.9% | SF-539 CNS 92.5% | M14 melanoma 85.5% | HCT-15 colon 75% | U251 CNS 76.4% | UO-31 renal 70.8% | SK-OV-3 ovarian 101% | OVCAR-3 ovarian 84% | MDA-MB-435 melanoma 76% | SW-620 colon 77.2% | MCF7 breast 61.5% | HCT-116 colon 52.2% | KM12 colon 83.1%

COc1ccc(C(=O)c2ccc([As]=O)cc2)cc1 (centres undefined)
active: NCI-H23 lung -43.4% | NCI-H226 lung -59.6% | NCI-H322M lung -94.1% | HOP-62 NSCLC -86.1% | NCI-H460 lung -62.5% | 786-0 renal -99.5% | MDA-MB-231 breast -71% | SF-268 CNS -83.5% | SF-539 CNS -91.6% | M14 melanoma -84% | HCT-15 colon -73% | U251 CNS -98.1% | UO-31 renal -95% | SK-OV-3 ovarian -99.8% | OVCAR-3 ovarian -40.4% | MDA-MB-435 melanoma -80.9% | SW-620 colon -64.4% | MCF7 breast -20.3% | HCT-116 colon -83.3% | KM12 colon -93.7%

O=C(CC1(O)C(=O)Nc2ccc(F)cc21)c1ccc(C(=O)NCC2CCC3(CC2)OOC2(CCCCC2)OO3)cc1 (centres undefined)
inactive: NCI-H23 lung 34.9% | NCI-H226 lung 69.3% | NCI-H322M lung 94.6% | NCI-H460 lung 21.7% | MDA-MB-231 breast 41.5% | SF-268 CNS 63.4% | M14 melanoma 83.9% | HCT-15 colon 74.1% | U251 CNS 15.3% | SK-OV-3 ovarian 91.1% | MDA-MB-435 melanoma 63.8% | SW-620 colon 61.1% | MCF7 breast 60.9% | HCT-116 colon 69.7% | KM12 colon 32.5%
active: HOP-62 NSCLC -14.4% | 786-0 renal -78.5% | SF-539 CNS 7.74% | UO-31 renal -81.7% | OVCAR-3 ovarian -50.1%

C[C@@H]1CC[C@@H]2[C@@H]1[C@H](OC(=O)/C=C/C1CCCCC1)[C@]1(C3CCCCC3)C[C@@H](OC(=O)CO)[C@@]2(C)O1
inactive: NCI-H23 lung 71.5% | NCI-H226 lung 56.9% | NCI-H322M lung 85.6% | HOP-62 NSCLC 69.7% | NCI-H460 lung 64.2% | MDA-MB-231 breast 61.5% | SF-268 CNS 39.6% | SF-539 CNS 95.9% | M14 melanoma 65.2% | HCT-15 colon 48.4% | U251 CNS 60.2% | SK-OV-3 ovarian 69% | OVCAR-3 ovarian 70.6% | MDA-MB-435 melanoma 72.9% | SW-620 colon 66.4% | MCF7 breast 40.2% | HCT-116 colon 39.6% | KM12 colon 56%
active: 786-0 renal -10.1% | UO-31 renal -44.2%
